Results on 69 sequences are retold here after PubChem BioAssay AID1347426 (Functional Genomics Laboratory (NCATS/FGL), 2020).

Among all 31,000 sequences or so, about 1,400 (4.5%) were called active. The sample as a whole holds a higher share of actives than the screen did. A number with no mark means an inactive call.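 Rule for the calls: active = median seed-adjusted z-score above 1 or below -1; inactive = the rest.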

A short description of the test: Novel Modifiers of Survival Motor Neuron (SMN) Protein: Gene Identification via Genome-wide siRNA Screen.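 Note: luminescence tracks full-length SMN protein made from the SMN2 reporter.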 The note with it: HEK293T SMN2-luciferase reporter, siRNA knockdown, 72 h; actives lie on both sides. A digest of the protocol: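 siRNA screen, 10418 genes ×3 siRNAs; 1 pmol/well, lipid reverse transfection into HEK293T SMN2-luc reporter line. 72 h, 37 °C, 5% CO2; ONE-Glo readout. Data: neg-ctrl normalized, log10, MAD; hit = MAD >1.0 or < -1.0.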
On the technique in general: A reporter such as luciferase makes a cellular process visible.
Take AGCUGGGCUUUAUCGUGGATT against P2RX2: the median seed-adjusted z-score is 0.0454.
As for CACCUGUUCGUGUCCUUCATT against SCTR, the median seed-adjusted z-score was -0.352.
On to CGGAAAAUCAGCAACAUCATT against EPS8L2, for which the median seed-adjusted z-score was -0.497.
On to GGAGGGAUGGUUACUGUUATT against TOX4, for which the median seed-adjusted z-score is 0.
Take GAUUUUAGCACUACAACAATT against ZNF664: the median seed-adjusted z-score is 1.08 (active).
Turning to GGCACGUUCUGAUCCAGAUTT against ACADM, the median seed-adjusted z-score is 0.127.
In the case of AGACCAUAACUACUCACUATT against KDELR3, the median seed-adjusted z-score is 0.476.
GCAGCAACCUUGUCAUCCATT against ZNF692: the median seed-adjusted z-score was 0.556.
On to CCUGAUUACUAUAAGAUCATT against BRD4, for which the median seed-adjusted z-score was 1.13 (active).
Regarding AGCUGAUGUUCGAGCAGUATT against ACTL6B, the median seed-adjusted z-score was 0.0703.
Under GAUACUUUGCCGUCAAUUATT against CA5B stands 0.317.
For GCUUAUACAUUCCGAUGAATT against PTPRZ1, the median seed-adjusted z-score is 1.73 (active).
Consider CGUGUCCUGUCUGAACCAATT against ESCO2, for which the median seed-adjusted z-score is 0.
For GGAGAUUCAGAUCCUCAAATT against JAK3, the median seed-adjusted z-score was -0.0926.
In the case of CAAUCCAACUAGUAGUUCATT against SP4, the median seed-adjusted z-score is -0.088.
Turning to CCGCCCAAGUAGUAAAGAATT against ADCY3, the median seed-adjusted z-score is -0.294.
As for CCGUCAAAGUGAUCAACAATT against IKZF3, the median seed-adjusted z-score was 0.0181.
Consider GGACACCUGUGAACCGCAUTT against ARID3A, for which the median seed-adjusted z-score was -1.11 (active).
In the case of ACUCCUCUCUGUUAAUGGATT against LIN7C, the median seed-adjusted z-score is 0.021.
As to GCAAUAUGUUUAUCCAUAATT against CSE1L, the median seed-adjusted z-score is 0.425.
As for GCAGGUAGCUCAUAUGUUUTT against WDR31, the median seed-adjusted z-score is 0.796.
Under CCUCAAGGAUUGGGACUAUTT against SLC22A17 stands -0.149.
Under CAGUGAAGGUGAAAUUCGATT against UCHL5 stands -0.358.
Under CCACUACCCUGAGAACUUUTT against TOP3B stands -1.11 (active); under GGAAAAACCAACCAAGUUATT against RUFY1, 0.119.
CCACGUCUCUGGAGAGUUUTT against ALAD: the median seed-adjusted z-score is 0.0952.
For the sequence GGAAGAUUGUCGCUCCUCATT against TFAP2C, the median seed-adjusted z-score was 1.28 (active).
In the case of CCACCUUACUUUCCUGAAUTT against TMEM171, the median seed-adjusted z-score was 0.278.
As for GAAUCAAGAAUUAAAGACATT against PIPOX, the median seed-adjusted z-score is 1.06 (active).
As to GCAGUUUCUUAACCACGUUTT against IFI16, the median seed-adjusted z-score was -0.0178.
With GGUCAAAUCAGCAAAGGUUTT against RNF25, the median seed-adjusted z-score was -0.0826.
Consider UGAUGAACUCGGAAAUGCATT against PPAPDC1A, for which the median seed-adjusted z-score was 0.634.
As for CGUCAAAUUUUUGCACAAATT against GPR176, the median seed-adjusted z-score is 0.0782.
Take CUUUCCGUGUGAAAUCAAATT against ZNF761: the median seed-adjusted z-score was 0.291.
In the case of ACUUAAUGCCUGCCUAUUATT against CYP21A2, the median seed-adjusted z-score was -0.26.
Under GGAUAAUGAUGACGGGAGATT against SYT9 stands 0.0419; under CUCCUGUACUCUUCAGAGATT against PTOV1, 0.115; under GAAUUUUGAUGUCAUACGATT against DTNB, -0.142.
Regarding GGAUCUGCUUUCGAACCUATT against MBOAT1, the median seed-adjusted z-score was -1.22 (active).
As to GGAGAAGAAUGAGCAACUUTT against ADAM19, the median seed-adjusted z-score was 0.0996.
For the sequence GCAUGUCUCUAAUAUUCCUTT against RBM9, the median seed-adjusted z-score was 0.895.
As to GAGAGUAUCGAAACCGUUUTT against GNPTAB, the median seed-adjusted z-score is 0.296.
In the case of CCAGAGCAAAGGCUAUGAATT against ZNF350 it was 0.133; in that of GCUUCUUCGAGAAACAGAATT against RBMY1F, 0.2.
Regarding GAUGCUAUGGAAUACCAUATT against METTL4, the median seed-adjusted z-score is 0.244.
As for CACCUCUAAUCAUCGAUGATT against UAP1, the median seed-adjusted z-score was 0.0411.
As to GCCUGUCCUUCUCCAUUGATT against ISX, the median seed-adjusted z-score is 1.99 (active).
In the case of CAUCGGCUAUGACAACAUUTT against PSTPIP2, the median seed-adjusted z-score was 0.0136.
Consider UCACAGAGCCUAUUAUUUUTT against PRKY, for which the median seed-adjusted z-score was 0.168.
In the case of CCGUCAAGGUCGUCAUACATT against NTSR1, the median seed-adjusted z-score is -1.1 (active).
With CGGUGACUGUGAACGGCAATT against DNAJB8, the median seed-adjusted z-score is -1.09 (active).
Under GGGUGAUCGAGGACCCAAATT against COL8A1 stands -0.848.
GCAGCAUAUUAUAGACAAATT against ZBTB37: the median seed-adjusted z-score was -0.219.
In the case of GGUUUUUGCUGGACAAACATT against PPP2R3C, the median seed-adjusted z-score was 0.295.
In the case of CCAUCGUCAUGGUUACCAATT against PTPRA it was -0.438; in that of GCAUCGCAGUGCUAAACAUTT against DGKA, -1.36 (active); in that of CCCUAAAGUUAAUCACCCATT against NUCB2, 0.45.
Under CAAGCUACGUAGAGAUCUATT against KIFC1 stands 0.0417; under GGCAAAAAGCUGACUGAGATT against GPD1, 0.558; under CUACCAUUUUCAUCGAGGATT against FREM3, -0.565.
In the case of CAGUGACCCGGAUCCUCUATT against RHCG, the median seed-adjusted z-score was 0.375.
With CCUUCAGUCUUAACUCCAATT against ZKSCAN1, the median seed-adjusted z-score was 0.229.
For GCUGAUGCAUUGCUCAUUATT against CCT6A, the median seed-adjusted z-score was -0.286.
For GGCAUUGCUUAAUGAUAUATT against SF3B1, the median seed-adjusted z-score is -3.65 (active).
In the case of GGAACUACGUCCACACCCATT against GHRHR it was 0.
Under CGUCCAUGUUUAUCUACAATT against ENTPD2 stands 0.0319; under CCACCUUCGAUGUUCCCAUTT against HMG20B, 0.231.
As for GCUAGACCGACCCACCAUATT against FKBP6, the median seed-adjusted z-score was -1.12 (active).
For GGAAAAGGAACGGAAUAAATT against MLN, the median seed-adjusted z-score was -0.422.
